Consider 40 compounds from the supplement of paper PMC10941209.

A number with no mark means an inactive call.

The subject of this assay is Toxoplasma gondii RH 2F1 tachyzoites (intracellular in HFF). The assay can be described thus: parasite survival relative to DMSO control; higher = less antiparasitic activity, active = 20 or less. The settings on record: 1 µM; 72 h. The gist of the method:
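Compound at 1 μM was applied for 72 h at 37°C in 5% CO2 to HFF cells in 96-well plates (5 × 10^3 cells/well) that had been infected for 3 h in D2 medium with 5 × 10^3 Toxoplasma gondii RH-2F1 tachyzoites carrying β-galactosidase. The readout was absorbance at 570 nm, 30 min after CPRG addition. Survival is reported as a percentage of the signal from infected wells given DMSO, based on at least 2 biological replicates.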
Consider `Oc1cccc(C(Nc2nccs2)c2ccc3cccnc3c2O)c1` (stereo not given), for which the parasite survival is 2.96% (active).
Next, `Oc1c(C(Nc2nc3ccccc3s2)c2ccc(OC(F)F)cc2)ccc2cccnc12` (stereo not given): 4.28% (active); `CC(=O)O[C@H]1C[C@@]2(C)[C@@H](C[C@@H](O)[C@H]3[C@@]4(C)CC[C@@H](O)[C@@H](C)[C@@H]4CC[C@@]32C)/C1=C(\CCC=C(C)C)C(=O)O`: 48.4%.
With `Nc1cc(-c2nc3ccccc3[nH]2)n[nH]c1=O` the figure was 43%; with `COc1cc(NC(=O)CN2C(=O)NC(c3ccccc3)(c3ccccc3)C2=O)cc(OC)c1`, 49.2%; with `CN(C/C=C/C#CC(C)(C)C)Cc1cccc2ccccc12`, 41.6%.
With `Nc1nc2c(Cc3cccnc3)c[nH]c2c(=O)[nH]1` the figure was 72.8%.
Consider `O=C(NC1CCCc2c1[nH]c1ccc(Cl)cc21)c1ccccn1` (stereo not given), for which the parasite survival is 63.8%.
Next, `CC1(C)[C@H](C(=O)O)N2C(=O)C[C@H]2S1(=O)=O`: 35.7%; `Nc1cc(N)c2nc(-c3ccccc3)c(Nc3ccc(F)cc3)nc2c1`: 7.94% (active); `Nc1nc(-c2ccccc2)nc2[nH]nc(Nc3ccc(C(F)(F)F)cc3)c12`: 35.1%.
Regarding `Nc1cccc(-c2nc(N)nc(NC3Cc4ccccc4C3)n2)c1`, the parasite survival was 42.3%.
With `NC(=S)N/N=C/c1ncccc1N` the figure was 37.3%; with `NC1C2CC3CC(C2)CC1C3` (stereo not given), 68.3%.
With `CCC(CC)[C@H](NC(C)=O)[C@@H]1[C@H](O)[C@@H](C(=O)O)C[C@H]1NC(=N)N` the figure was 69.6%; with `CC1CN(c2ncnc3c2c(-c2ccccc2)cn3-c2ccc(F)cc2)CC(C)O1` (stereo not given), 34.4%.
Next, `CCNC(=O)Nc1cc(-c2ccccc2)c(-c2cncc(C(=O)O)c2)cn1`: 33%; `CC(C)Nc1nc2cc(Cl)c(Cl)cc2n1[C@H]1O[C@@H](CO)[C@H](O)[C@@H]1O`: 72%.
In the case of `Nc1nnc(-c2ccc(Cl)cc2)s1`, the parasite survival is 59.9%.
`O=c1[nH]c(=O)n(Cc2cccc(Oc3ccccc3)c2)cc1Nc1ccccc1`: the parasite survival is 60.3%.
In the case of `CNc1nc(=O)[nH]cc1F`, the parasite survival was 60.5%.
With `CC(C)n1cnc2c(NCc3ccccc3)nc(NCc3ccccc3)nc21` the figure was 39.1%; with `COc1cc(Cc2cc(N)nc(N)n2)cc(OC)c1OC`, 31%; with `Oc1ccc2[nH]c(-c3ccccc3)nc2c1`, 66.2%.
Next, `O=C(c1ccc(F)cc1)N1CCN2C(=O)c3ccccc3C12c1ccccc1` (stereo not given): 64.9%; `Oc1cc(-c2cccc3ccccc23)[nH]n1`: 55.1%; `COc1ccc(NS(=O)(=O)c2ccc(Cl)s2)cn1`: 45.1%.
`CCCCCCCc1[nH]c2ccccc2c(=O)c1O`: the parasite survival was 49%.
With `NCCCc1ccccc1C(=O)Nc1ncc([N+](=O)O)s1` the figure was 47.9%.
With `O=C(O)CSc1cc(NS(=O)(=O)c2cccc3cccnc23)c2ccccc2c1O` the figure was 60.2%; with `Cc1cc(C)n(O)c(=O)c1`, 49.3%.
As for `CCOCc1nc2c(N)nc3ccccc3c2n1CC(C)(C)O`, the parasite survival was 55.5%.
With `Clc1ccc(COC(Cn2ccnc2)c2ccc(Cl)cc2Cl)c(Cl)c1` (stereo not given) the figure was 21.8%; with `CCC[C@@H]1C[C@@H](C(=O)N[C@@H]([C@H]2O[C@H](SC)[C@H](O)[C@@H](O)[C@H]2O)[C@H](C)Cl)N(C)C1`, 16.1% (active).
With `CC(C)c1ccc(COc2cccc(-c3cc([S+](C)[O-])c(C#N)c(=O)[nH]3)c2)cc1` (stereo not given) the figure was 13.2% (active); with `NC[C@H]1O[C@H](O[C@H]2[C@H](O)[C@@H](O[C@H]3O[C@H](CO)[C@@H](O)[C@H](N)[C@H]3O)[C@H](N)C[C@@H]2N)[C@H](N)C[C@@H]1O`, 48.9%.
On to `COc1ccc(NC(=O)c2cc3ccccn3n2)cc1`, for which the parasite survival is 44.5%.
For the compound `O=C(CSc1nnc(Br)n1-c1ccc(C2CC2)c2ccccc12)Nc1ccc(C(=O)O)cc1Cl`, the parasite survival was 61%.
As to `COc1c(NC(=O)[C@H]2CC[C@@H](COc3ccc([N+](=O)[O-])cc3)CC2)c(F)cc2c(=O)c(C(=O)O)cn(C3CC3)c12`, the parasite survival is 47.7%.
Next, `Cc1cc(CCOc2c(C)cc(-c3nnn(C)n3)cc2C)on1`: 65.1%.
